Measured values reported in ChEMBL document CHEMBL1961873, “Compounds: GSK PKIS; Assays: Nanosyn kinase panel” (2012).

Assays:
[1] = target: Ribosomal protein S6 kinase alpha-6 (Homo sapiens) (UniProt Q9UK32); conditions: at 1 µM;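 also: each value is a mean inhibition of RSK4 from a GSK PKIS panel screen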
[2] = target: T1, Serine/threonine-protein kinase Sgk1 (Homo sapiens) (UniProt O00141); conditions: at 0.1 µM
T1 sequence (whole entry): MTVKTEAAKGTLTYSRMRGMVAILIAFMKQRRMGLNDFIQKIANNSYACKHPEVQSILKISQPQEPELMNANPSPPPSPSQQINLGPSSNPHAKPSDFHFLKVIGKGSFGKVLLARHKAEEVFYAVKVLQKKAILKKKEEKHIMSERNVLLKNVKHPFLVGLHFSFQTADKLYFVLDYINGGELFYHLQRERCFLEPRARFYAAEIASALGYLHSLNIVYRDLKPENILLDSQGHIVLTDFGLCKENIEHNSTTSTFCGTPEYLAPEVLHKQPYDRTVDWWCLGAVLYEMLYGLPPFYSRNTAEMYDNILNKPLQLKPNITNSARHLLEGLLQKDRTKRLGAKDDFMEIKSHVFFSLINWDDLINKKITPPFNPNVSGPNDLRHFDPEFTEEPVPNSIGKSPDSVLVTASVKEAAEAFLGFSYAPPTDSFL

[3] = target: T1, Serine/threonine-protein kinase Sgk1 (Homo sapiens); conditions: at 1 µM
[4] = target: T2, Serine/threonine-protein kinase Sgk2 (Homo sapiens) (UniProt Q9HBY8); conditions: at 0.1 µM
T2 sequence (whole entry): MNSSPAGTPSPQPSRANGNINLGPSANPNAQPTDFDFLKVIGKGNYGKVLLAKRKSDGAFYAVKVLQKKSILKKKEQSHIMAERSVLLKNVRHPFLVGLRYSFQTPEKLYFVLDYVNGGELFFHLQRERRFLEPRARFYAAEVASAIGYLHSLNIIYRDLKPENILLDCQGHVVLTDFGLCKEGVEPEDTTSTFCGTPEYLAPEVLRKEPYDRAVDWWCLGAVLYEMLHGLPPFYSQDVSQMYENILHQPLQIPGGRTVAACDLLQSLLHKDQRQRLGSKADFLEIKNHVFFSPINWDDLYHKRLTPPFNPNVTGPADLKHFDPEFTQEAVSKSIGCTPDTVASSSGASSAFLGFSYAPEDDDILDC

[5] = target: T2, Serine/threonine-protein kinase Sgk2 (Homo sapiens); conditions: at 1 µM
[6] = target: T3, Serine/threonine-protein kinase Sgk3 (Homo sapiens) (UniProt Q96BR1); conditions: at 0.1 µM
T3 sequence (whole entry): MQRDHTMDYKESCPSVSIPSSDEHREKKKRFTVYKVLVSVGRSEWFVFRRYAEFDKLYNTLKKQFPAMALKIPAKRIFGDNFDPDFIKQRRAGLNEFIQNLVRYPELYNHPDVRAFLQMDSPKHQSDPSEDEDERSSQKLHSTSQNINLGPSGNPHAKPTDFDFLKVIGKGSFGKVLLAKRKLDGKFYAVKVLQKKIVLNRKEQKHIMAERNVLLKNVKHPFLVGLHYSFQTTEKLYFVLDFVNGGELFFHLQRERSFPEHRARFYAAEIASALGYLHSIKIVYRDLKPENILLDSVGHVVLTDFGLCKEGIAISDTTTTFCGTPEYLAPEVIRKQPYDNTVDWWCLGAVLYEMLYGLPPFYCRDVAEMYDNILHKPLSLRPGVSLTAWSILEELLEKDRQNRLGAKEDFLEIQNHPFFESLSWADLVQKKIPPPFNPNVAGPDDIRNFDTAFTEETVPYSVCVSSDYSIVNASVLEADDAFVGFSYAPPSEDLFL

[7] = target: T3, Serine/threonine-protein kinase Sgk3 (Homo sapiens); conditions: at 1 µM
[8] = target: 5'-AMP-activated protein kinase catalytic subunit alpha-1 (Homo sapiens) (UniProt Q13131); conditions: at 0.1 µM
5'-AMP-activated protein kinase catalytic subunit alpha-1 (Homo sapiens), sequence (Q13131 whole entry, looked up): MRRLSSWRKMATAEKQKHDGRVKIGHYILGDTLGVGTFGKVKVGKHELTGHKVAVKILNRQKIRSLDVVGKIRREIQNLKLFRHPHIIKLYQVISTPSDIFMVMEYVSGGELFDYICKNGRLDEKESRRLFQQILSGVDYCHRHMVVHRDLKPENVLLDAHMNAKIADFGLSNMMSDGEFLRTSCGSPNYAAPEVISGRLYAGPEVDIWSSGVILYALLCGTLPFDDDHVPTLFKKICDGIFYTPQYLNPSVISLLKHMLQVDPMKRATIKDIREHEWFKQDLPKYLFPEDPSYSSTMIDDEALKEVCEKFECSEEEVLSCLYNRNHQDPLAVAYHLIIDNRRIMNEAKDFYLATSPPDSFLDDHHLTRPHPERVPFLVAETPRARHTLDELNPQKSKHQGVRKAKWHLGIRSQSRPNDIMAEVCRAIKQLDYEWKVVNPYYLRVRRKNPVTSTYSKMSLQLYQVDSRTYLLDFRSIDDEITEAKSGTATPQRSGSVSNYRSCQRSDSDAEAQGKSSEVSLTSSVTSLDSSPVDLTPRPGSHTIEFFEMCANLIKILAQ

[9] = target: 5'-AMP-activated protein kinase catalytic subunit alpha-1 (Homo sapiens) (UniProt Q13131); conditions: at 1 µM
[10] = target: 5'-AMP-activated protein kinase catalytic subunit alpha-2 (Homo sapiens) (UniProt P54646); conditions: at 0.1 µM
5'-AMP-activated protein kinase catalytic subunit alpha-2 (Homo sapiens), sequence (P54646 whole entry, looked up): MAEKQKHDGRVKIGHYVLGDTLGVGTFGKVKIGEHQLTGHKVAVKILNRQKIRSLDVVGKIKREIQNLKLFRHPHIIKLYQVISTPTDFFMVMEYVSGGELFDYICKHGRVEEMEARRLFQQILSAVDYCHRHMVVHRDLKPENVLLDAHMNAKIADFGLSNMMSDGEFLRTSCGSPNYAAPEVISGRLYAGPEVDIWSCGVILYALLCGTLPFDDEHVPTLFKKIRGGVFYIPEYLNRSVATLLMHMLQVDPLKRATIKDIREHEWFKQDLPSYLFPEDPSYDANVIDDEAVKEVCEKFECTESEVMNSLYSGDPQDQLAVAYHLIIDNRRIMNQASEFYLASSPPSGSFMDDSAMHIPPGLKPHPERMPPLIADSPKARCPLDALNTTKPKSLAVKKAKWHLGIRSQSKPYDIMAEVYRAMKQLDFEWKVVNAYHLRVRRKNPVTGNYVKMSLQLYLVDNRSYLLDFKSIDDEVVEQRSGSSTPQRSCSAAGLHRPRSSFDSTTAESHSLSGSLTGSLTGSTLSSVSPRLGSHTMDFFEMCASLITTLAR

[11] = target: 5'-AMP-activated protein kinase catalytic subunit alpha-2 (Homo sapiens) (UniProt P54646); conditions: at 1 µM
[12] = target: T4, NUAK family SNF1-like kinase 1 (Homo sapiens) (UniProt O60285); conditions: at 0.1 µM
T4 sequence (whole entry): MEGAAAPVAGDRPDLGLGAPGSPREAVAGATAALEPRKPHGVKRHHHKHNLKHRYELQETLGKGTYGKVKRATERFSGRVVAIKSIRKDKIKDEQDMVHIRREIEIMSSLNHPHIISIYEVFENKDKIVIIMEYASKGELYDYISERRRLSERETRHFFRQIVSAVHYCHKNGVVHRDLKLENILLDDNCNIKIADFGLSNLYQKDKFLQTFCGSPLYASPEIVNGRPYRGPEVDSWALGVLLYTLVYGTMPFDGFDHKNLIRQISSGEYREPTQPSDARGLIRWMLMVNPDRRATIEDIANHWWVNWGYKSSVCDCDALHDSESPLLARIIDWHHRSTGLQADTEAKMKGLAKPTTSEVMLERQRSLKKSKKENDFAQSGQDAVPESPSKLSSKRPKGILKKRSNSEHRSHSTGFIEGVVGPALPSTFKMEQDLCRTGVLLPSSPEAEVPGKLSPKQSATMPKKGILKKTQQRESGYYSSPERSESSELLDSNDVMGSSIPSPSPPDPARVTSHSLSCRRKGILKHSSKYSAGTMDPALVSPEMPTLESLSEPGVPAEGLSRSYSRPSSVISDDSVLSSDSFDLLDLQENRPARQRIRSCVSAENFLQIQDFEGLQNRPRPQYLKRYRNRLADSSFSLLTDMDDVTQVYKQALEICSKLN

[13] = target: T4, NUAK family SNF1-like kinase 1 (Homo sapiens); conditions: at 1 µM
[14] = target: T5, Serine/threonine-protein kinase BRSK1 (Homo sapiens) (UniProt Q8TDC3); conditions: at 0.1 µM
T5 sequence (whole entry): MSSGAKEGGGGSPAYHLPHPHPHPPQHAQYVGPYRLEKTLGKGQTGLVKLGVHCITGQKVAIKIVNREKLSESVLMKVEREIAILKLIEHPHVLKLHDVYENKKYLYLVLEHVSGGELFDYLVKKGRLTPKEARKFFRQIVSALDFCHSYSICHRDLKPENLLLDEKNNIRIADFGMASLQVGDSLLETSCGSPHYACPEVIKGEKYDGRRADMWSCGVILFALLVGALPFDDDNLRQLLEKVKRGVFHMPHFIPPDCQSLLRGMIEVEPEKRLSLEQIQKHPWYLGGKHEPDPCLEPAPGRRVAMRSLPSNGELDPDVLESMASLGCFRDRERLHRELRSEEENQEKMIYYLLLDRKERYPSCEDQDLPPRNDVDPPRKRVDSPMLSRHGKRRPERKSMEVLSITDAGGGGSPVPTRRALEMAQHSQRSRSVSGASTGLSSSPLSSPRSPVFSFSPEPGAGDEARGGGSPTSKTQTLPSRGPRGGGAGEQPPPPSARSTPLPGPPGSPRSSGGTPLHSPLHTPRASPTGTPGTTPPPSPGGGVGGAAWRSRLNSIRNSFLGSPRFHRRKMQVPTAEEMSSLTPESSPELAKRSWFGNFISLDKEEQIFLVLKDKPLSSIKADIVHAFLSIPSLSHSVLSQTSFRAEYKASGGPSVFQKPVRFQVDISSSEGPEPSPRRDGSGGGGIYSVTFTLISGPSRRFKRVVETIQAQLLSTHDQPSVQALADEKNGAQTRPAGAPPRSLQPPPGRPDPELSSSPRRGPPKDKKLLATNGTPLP

[15] = target: T5, Serine/threonine-protein kinase BRSK1 (Homo sapiens); conditions: at 1 µM
[16] = target: T6, Serine/threonine-protein kinase BRSK2 (Homo sapiens) (UniProt Q8IWQ3); conditions: at 0.1 µM
T6 sequence (whole entry): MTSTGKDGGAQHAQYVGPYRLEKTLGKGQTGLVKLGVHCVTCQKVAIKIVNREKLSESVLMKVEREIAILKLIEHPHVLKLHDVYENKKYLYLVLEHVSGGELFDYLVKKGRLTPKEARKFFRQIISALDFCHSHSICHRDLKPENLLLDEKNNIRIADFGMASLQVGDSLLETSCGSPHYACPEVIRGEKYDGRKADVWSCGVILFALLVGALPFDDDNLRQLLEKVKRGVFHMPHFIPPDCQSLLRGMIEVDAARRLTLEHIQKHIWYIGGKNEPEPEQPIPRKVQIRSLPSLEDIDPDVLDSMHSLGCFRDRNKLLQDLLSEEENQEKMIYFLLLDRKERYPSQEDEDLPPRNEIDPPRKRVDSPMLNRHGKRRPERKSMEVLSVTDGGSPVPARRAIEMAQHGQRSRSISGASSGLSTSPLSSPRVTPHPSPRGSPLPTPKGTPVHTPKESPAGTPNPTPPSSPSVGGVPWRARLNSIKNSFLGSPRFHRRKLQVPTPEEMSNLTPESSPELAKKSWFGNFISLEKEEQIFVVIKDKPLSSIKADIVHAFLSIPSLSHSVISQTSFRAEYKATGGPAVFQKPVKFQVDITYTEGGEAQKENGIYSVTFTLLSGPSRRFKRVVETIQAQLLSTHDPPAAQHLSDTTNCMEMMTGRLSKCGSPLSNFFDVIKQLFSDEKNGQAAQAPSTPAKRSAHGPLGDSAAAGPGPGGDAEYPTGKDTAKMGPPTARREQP

[17] = target: T6, Serine/threonine-protein kinase BRSK2 (Homo sapiens); conditions: at 1 µM
[18] = target: Calcium/calmodulin-dependent protein kinase type 1D (Homo sapiens) (UniProt Q8IU85); conditions: at 0.1 µM
Calcium/calmodulin-dependent protein kinase type 1D (Homo sapiens), sequence (Q8IU85 whole entry, looked up): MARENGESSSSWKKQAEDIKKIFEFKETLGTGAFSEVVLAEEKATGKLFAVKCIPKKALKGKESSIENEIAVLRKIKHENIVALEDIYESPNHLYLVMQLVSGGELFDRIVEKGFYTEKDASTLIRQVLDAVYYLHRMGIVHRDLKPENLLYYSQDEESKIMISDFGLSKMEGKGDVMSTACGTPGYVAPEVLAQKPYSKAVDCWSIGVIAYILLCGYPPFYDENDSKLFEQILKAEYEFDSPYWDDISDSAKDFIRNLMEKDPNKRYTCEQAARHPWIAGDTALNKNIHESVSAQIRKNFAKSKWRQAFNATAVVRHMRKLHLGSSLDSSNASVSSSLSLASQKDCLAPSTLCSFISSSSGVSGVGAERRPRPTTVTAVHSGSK

[19] = target: Calcium/calmodulin-dependent protein kinase type 1D (Homo sapiens) (UniProt Q8IU85); conditions: at 1 µM
[20] = target: Calcium/calmodulin-dependent protein kinase type II subunit alpha (Homo sapiens) (UniProt Q9UQM7); conditions: at 0.1 µM;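 also: reported values are averages (mean inhibition of CAMK2A)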
Calcium/calmodulin-dependent protein kinase type II subunit alpha (Homo sapiens), sequence (Q9UQM7 whole entry): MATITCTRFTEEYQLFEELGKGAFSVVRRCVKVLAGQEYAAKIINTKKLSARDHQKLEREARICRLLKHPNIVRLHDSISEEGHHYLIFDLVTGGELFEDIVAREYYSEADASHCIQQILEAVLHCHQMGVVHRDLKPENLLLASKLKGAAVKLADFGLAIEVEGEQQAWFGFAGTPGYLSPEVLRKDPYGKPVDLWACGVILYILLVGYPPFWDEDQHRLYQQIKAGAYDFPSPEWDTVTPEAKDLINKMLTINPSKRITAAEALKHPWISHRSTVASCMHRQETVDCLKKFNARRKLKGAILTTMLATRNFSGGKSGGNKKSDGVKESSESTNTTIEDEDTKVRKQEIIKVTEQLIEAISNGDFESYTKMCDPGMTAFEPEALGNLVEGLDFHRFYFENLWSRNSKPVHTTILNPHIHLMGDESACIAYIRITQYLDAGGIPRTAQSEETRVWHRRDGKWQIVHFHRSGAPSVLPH

Ribosomal protein S6 kinase alpha-6 (Homo sapiens), sequence (Q9UK32 whole entry): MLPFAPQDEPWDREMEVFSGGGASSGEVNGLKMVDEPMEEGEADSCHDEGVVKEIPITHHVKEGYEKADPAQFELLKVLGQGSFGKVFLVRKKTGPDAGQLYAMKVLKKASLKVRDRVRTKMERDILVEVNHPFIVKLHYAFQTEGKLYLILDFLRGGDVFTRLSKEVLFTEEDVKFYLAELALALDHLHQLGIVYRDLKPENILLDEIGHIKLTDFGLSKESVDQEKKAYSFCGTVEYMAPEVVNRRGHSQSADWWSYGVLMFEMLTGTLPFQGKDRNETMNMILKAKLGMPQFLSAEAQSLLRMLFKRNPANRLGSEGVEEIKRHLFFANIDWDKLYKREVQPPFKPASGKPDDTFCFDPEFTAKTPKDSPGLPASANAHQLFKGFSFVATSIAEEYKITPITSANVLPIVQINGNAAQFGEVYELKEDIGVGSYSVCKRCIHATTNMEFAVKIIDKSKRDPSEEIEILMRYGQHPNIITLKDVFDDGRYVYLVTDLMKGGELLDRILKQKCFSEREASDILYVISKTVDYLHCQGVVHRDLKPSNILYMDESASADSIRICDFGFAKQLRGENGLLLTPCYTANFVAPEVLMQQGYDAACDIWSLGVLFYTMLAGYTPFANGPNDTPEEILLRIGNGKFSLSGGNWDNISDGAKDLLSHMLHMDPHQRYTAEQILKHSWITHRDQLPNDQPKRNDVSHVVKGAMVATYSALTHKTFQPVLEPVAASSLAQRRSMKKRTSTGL

SMILES | inhibition [1] [%] | inhibition [2] [%] | inhibition [3] [%] | inhibition [4] [%] | inhibition [5] [%] | inhibition [6] [%] | inhibition [7] [%] | inhibition [8] [%] | inhibition [9] [%] | inhibition [10] [%] | inhibition [11] [%] | inhibition [12] [%] | inhibition [13] [%] | inhibition [14] [%] | inhibition [15] [%] | inhibition [16] [%] | inhibition [17] [%] | inhibition [18] [%] | inhibition [19] [%] | inhibition [20] [%]
Cc1ccc(C(=O)NC2CCC2)cc1-c1ccc(C(=O)NCC2CC2)cc1 | 1.08 | 2.17 | 2.8 | 0.49 | -2.52 | 0.54 | 1.57 | 1.41 | 1.46 | 1.35 | 0.57 | 0.27 | 5.25 | 1.77 | 3.1 | 1.53 | 4.25 | 0.09 | 2.93 | 3.06
COc1ccc(C2=C(N3CCc4ccccc43)C(=O)NC2=O)cc1 | 4.12 | 5.57 | 2.06 | -2.15 | -5.83 | 4.38 | 1.94 | 4.29 | 5.67 | 1.73 | 5.49 | 3.26 | 9.32 | 1.07 | 3.32 | 2.56 | 3.2 | 0.57 | 1.29 | 5.74
COc1cccc(-n2cnc3c(N/N=C/c4ccncc4)ncnc32)c1 | 1.9 | 1.3 | 4.05 | 1.67 | 2.41 | 3.19 | 3.83 | 1.05 | 3.79 | -1.1 | 1.47 | 2.39 | 22.3 | -0.01 | 4.34 | -0.23 | 6.3 | 0.54 | -0.39 | 0.58
Cc1ccc(NC(=O)c2ccoc2)cc1-c1ccc(C(=O)NCC2CC2)cc1 | -0.14 | 0.63 | 0.73 | 2.95 | -0.89 | 7.71 | 3.98 | 0.17 | 1.06 | -0.17 | 1.09 | -0.47 | -0.78 | 0 | 0.43 | 1.99 | 0.95 | -0.63 | -1.53 | 1.08
Fc1ccc(-c2ncn(CCCN3CCOCC3)c2-c2ccncc2)cc1 | -0.21 | -0.45 | 0.64 | 1.89 | -4.02 | -1.19 | -1.33 | 0.37 | -1.12 | 0.28 | 2.58 | 0.22 | 3.87 | 1.09 | 1.49 | 1.32 | -0.21 | 1.77 | 1.54 | 0.57
CCC(=O)Nc1ccc(C)c(-c2ccc(C(=O)NCC3CC3)cc2)c1 | 1.25 | 1.88 | 2.02 | 1.32 | 0.49 | 2.14 | 2.43 | 1.31 | 2.54 | 4.95 | 2.49 | 0.85 | 1.36 | 1.35 | 0.24 | 1.47 | 2.78 | 0.77 | 1.64 | 1.27
c1ccc(-c2n[nH]cc2-c2ccnc(-c3ccc(OCCN4CCOCC4)cc3)c2)nc1 | -0.39 | 5.23 | 3.03 | 3.23 | -0.68 | 3.83 | 4.03 | 0.65 | -0.75 | 6.57 | 4.37 | 5.95 | 7.16 | 8.84 | 6.57 | 6.13 | 4.06 | 2.06 | 3.63 | -0.64
